Assay results published in PubChem BioAssay AID1347416 (National Center for Advancing Translational Sciences (NCATS), 2020).
The whole screen tested about 4,100 compounds, of which about 1,600 (39%) were called active. Inconclusive results (about 25%) are left out. The list shows a part of the results. A number with no mark means an inactive call. Calls follow the shape of the dose curve; as a rule, active = well fitted inhibition curve with a large enough effect; inconclusive = small, poorly fitted or top-dose-only effect; inactive = no such curve, though single readings can be large or run the other way.

assay: qHTS Validation assay for Inhibitors of Plasmodium falciparum Dd2 growth in vitro; also: nearly all actives have a fitted effect of over 70% in size; conditions: P. falciparum Dd2 in RBCs, SYBR Green growth, 72 h; series mostly up to 28.7 µM; activity change, negative = inhibition: at the top concentration
In short: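 P. falciparum Dd2-infected red blood cells (2.5% hematocrit, 0.3% parasitemia) grown 72 h at 37 °C under 5% O2 with compounds in a titration, 29 uM to 0.5 nM final. Growth read as SYBR Green-1 fluorescence after ~16 h lysis; artesunate 300 nM as positive control.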
% is scaled to controls: 0 for no effect and ±100 for the full control effect; potency is read from the fitted curve at half-maximal effect.

Compound	Potency	activity change, negative = inhibition
COc1cccc(C(NC(C)=O)c2ccc3cccnc3c2O)c1 (centres undefined)	4.22 µM (active)	
COc1ccc2cc1Nc1ccc(cc1)C[C@H](NCc1ccc3c(c1)CCO3)C(=O)N(C)[C@H](C(=O)NCCC(C)C)C2	3.35 µM (active)	
CN1CCCCC(CC(=O)NCCc2ccccc2)C1=O (centres undefined)		19.6%
Cc1ccc(C)c(-c2[nH]ncc2CN2CCCC(CO)(CCc3ccccc3)C2)c1 (centres undefined)		-24.8%
O=C1CC(c2ccccc2)N(S(=O)(=O)c2cccc(F)c2)CCCCCN1 (centres undefined)		-1.58%
CC1(c2ccccc2)N(Cc2ccccc2)C(=O)OC12CCN(Cc1cccnc1)CC2 (centres undefined)	15.3 µM (active)	
CC1=C[C@@H](CNC(=O)COc2ccccc2)[C@H](C(C)C)C[C@H]1Cc1nnc(-c2cncn2C)o1	13.3 µM (active)	
Cc1cc(C)c2nc(N3CCC(C(=O)N4CCCC4)CC3)sc2c1		15.7%
CC1=C[C@@H](CN2CCCC2)[C@H](C(C)C)C[C@H]1Cc1nnc(-c2ccc([N+](=O)[O-])cc2)o1	3.85 µM (active)	
COCCOc1cc(=O)n2c(c1C(=O)NCc1ccc(OC)cc1)CCOCC2		-24.8%
CC1(COc2cccnc2)COc2ccc(C(=O)NCc3ccc(F)cc3)cc2N1 (centres undefined)		29.9% [at 43.1 µM]
CCCCC(O)(c1ccc(F)cc1)C(CN1CCOCC1)c1ccc(Cl)cc1 (centres undefined)	5.96 µM (active)	
Cc1nc(-c2c3n(c(=O)n(Cc4ccc(OC(F)(F)F)cc4)c2=O)CCCC3)no1		-13.9%
Cc1ccc(N(CC(=O)Nc2cccc(Cl)c2)S(=O)(=O)c2cccs2)cc1		29.6%
CN1C(=O)COC[C@@H]1[C@H](O)c1ccc(NC(=O)c2ccccc2)cc1		35% [at 43.1 µM]
OC(CNCC1CCCO1)Cn1c2ccc(Cl)cc2c2cc(Cl)ccc21 (centres undefined)	1.19 µM (active)	
CCn1cnnc1CC1CCN(C(=O)C2CC2)CC1		15.8%
O=C(NCc1ccccn1)C1c2ccccc2C(=O)N(C2CCCC2)C12CCCCC2 (centres undefined)		-27.1%
COc1ccc(C(=O)Nc2ccc(OCc3cc(=O)n4ccccc4n3)cc2)cc1		13.9%
CCN(C(=O)CSc1nc(-c2ccc(C(C)C)cc2)no1)c1cccc(C)c1	1.06 µM (active)	
CC1(c2ccccn2)Nc2ccccc2-c2nc3ccccc3n21 (centres undefined)	5.31 µM (active)	
CCCCCCSc1ccc([C@@H]2[C@H]3C(=O)N(CC)C(=O)[C@H]3[C@]3(C(=O)OC)CCCCN23)cc1OC	15 µM (active)	

Compound	Potency	activity change, negative = inhibition
COc1cc(NC(=O)CSc2nc(-c3ccc(C(C)C)cc3)no2)cc(OC)c1	0.842 µM (active)	
CCOc1ccc(NS(=O)(=O)c2csc(C(N)=O)c2)cc1	7.5 µM (active)	
COCC(=O)N[C@@H]1CN(C(=O)Cc2cccc(OC)c2)CC[C@@H]1c1nc(C)no1		19.7%
COc1ccc(C(=O)N2CCC3(CC2)COc2ccccc2CN3)cc1	10.6 µM (active)	
c1cc(Nc2ncnc3sc4c(c23)CCC4)ccn1		-8.48%
CCc1ccc(NC(=O)N2CC(C(=O)N(C)C)C3(CCOCC3)C2)cc1 (centres undefined)		2.4%
O=C(NC1CCCC1)N1CCC(Cc2nncn2CC2CC2)CC1		22.2%
O=C(CC1C(=O)N(Cc2ccccc2)C(=S)N1CCN1CCOCC1)Nc1ccc(F)cc1 (centres undefined)	5.31 µM (active)	
CCCCC(CC)CNC(=O)CCCCCn1c(=O)[nH]c2ccsc2c1=O (centres undefined)		-7.19%
COc1ccc(C(=O)N2CCC(n3cc(-c4nc(-c5ccccc5)no4)nn3)C2)cc1 (centres undefined)		-1.74%
COc1cccc(C(=O)Nc2cccc(-c3cn4c(C)csc4n3)c2)c1OC		9.23%
O=C(Cc1c[nH]c2ncc(-c3ccc(Cl)cc3)cc12)NCc1cccnc1	1.72 µM (active)	
O=C1CC(c2ccccc2)N(Cc2ccncc2)CCCN(S(=O)(=O)c2cccs2)CCN1 (centres undefined)	6.68 µM (active)	
Cc1cn2nc(C(=O)NCc3ccccn3)cc2c(=O)[nH]1		6.06%
CCC(=O)N1CCN(c2nc3c(s2)CC(C(=O)NCc2ccc(C)o2)CC3)CC1 (centres undefined)		-36.4%
Cc1ccccc1CN1C[C@@H]2C[C@@H](c3cn[nH]c3-c3ccccc3)N3CCC[C@@]23C1=O	15 µM (active)	
COc1cc2c(cc1OC)C(COc1ccc3c(C)cc(=O)oc3c1)N(C(=O)c1ccccc1C)CC2 (centres undefined)	15 µM (active)	
COc1ccc(NC(=O)c2ccc3c(c2)N(C)C2CCCCN2C3=O)cc1 (centres undefined)		11.3%
O=C(CC1CCCN(c2cnn(CC3CC3)c(=O)c2)C1)N1CCN(c2ccccn2)CC1 (centres undefined)		-17.6%
COc1ccc(CN2C(=O)C(C)N(C(=O)c3c(F)cccc3F)c3ccccc32)cc1 (centres undefined)	7.5 µM (active)	
COc1ccc(N(CC(=O)NCc2ccncc2)S(=O)(=O)c2ccc(C)c([N+](=O)[O-])c2)cc1		24.8%
CCc1cc(=O)oc2cc(C)cc(OCC(=O)C(C)(C)C)c12	11.9 µM (active)	
